# According to publication PMC4336329 (PLoS ONE, 2015):
# Among all 310,000 compounds or so, about 14,000 (4.5%) showed an effect of 50% or more. The effect is printed as a negative number. The sample as a whole holds a higher share of strong results than the screen did. *1 amine or outer side, *2 acyl side, *3 side chain or, on linkers, in order; H or OH if unused. Where a SMILES comes first, the peptide text is derived from it. Bridges are numbered along the chain shown (N, C = ends). [ ]: non-standard residue; d: D form. ξ: configuration not given here. hSer(Ph(2-I,4-NO2,6-CO)) = O=C([C@H](CCOc1c(I)cc([N+](=O)[O-])cc1C(=O)[*:3])N[*:1])[*:2]; ξD = NC(CC(=O)O)C(=O)O
# Molecular target: human ether-à-go-go-related gene (hERG) potassium channel (human, UniProt Q12809)
# Assay: primary screen, population patch clamp on CHO cells stably expressing hERG; higher = less effect of the substance
# 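Note: peak tail current of the secondary pulse compared with the same well before compound.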
# Chain of human ether-à-go-go-related gene (hERG) potassium channel (Q12809 whole entry, looked up): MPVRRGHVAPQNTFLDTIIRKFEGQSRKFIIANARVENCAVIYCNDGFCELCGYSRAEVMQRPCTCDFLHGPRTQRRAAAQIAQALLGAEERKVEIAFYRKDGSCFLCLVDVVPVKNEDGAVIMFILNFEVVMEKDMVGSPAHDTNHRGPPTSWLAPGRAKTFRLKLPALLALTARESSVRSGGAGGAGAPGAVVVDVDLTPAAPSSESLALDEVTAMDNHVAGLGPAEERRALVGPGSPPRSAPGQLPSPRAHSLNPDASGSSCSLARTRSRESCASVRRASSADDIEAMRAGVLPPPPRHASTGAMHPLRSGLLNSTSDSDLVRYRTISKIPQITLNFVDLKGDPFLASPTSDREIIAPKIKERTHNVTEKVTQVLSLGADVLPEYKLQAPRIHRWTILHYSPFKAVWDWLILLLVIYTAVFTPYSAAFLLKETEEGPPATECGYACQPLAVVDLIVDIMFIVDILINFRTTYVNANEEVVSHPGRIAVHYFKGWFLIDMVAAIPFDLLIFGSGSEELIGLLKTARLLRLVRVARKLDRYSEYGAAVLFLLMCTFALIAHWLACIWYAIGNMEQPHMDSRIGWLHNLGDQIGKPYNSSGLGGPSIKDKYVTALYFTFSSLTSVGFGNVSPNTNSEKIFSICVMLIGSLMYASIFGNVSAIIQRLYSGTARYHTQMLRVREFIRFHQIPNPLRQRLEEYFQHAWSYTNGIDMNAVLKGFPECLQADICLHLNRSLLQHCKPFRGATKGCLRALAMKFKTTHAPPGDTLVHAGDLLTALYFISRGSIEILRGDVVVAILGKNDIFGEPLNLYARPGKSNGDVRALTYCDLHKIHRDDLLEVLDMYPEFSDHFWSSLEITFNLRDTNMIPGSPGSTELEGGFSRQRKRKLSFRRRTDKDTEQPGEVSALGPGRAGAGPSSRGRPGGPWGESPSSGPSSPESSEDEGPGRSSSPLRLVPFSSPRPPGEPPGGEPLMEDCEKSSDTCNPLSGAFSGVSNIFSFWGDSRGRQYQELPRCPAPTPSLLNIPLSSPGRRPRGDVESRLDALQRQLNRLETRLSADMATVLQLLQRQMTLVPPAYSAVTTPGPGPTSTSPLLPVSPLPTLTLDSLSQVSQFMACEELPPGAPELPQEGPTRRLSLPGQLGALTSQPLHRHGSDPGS
row,SMILES,"hERG current change (%, negative = inhibition) at 10uM [%]"
1,O=C(O)CC1SC(=O)NC1=O (stereo not drawn),4.76
2,CCc1noc(C)c1C(=O)N1CCCSC1=Nc1ccccc1OC,-8.77
3,Cc1ccc(N(CC(=O)NCC(O)c2ccccc2)S(=O)(=O)c2ccc(C)cc2)cc1 (stereo not drawn),-65.9
4,Cc1oc2c(C)c3oc(=O)c(CCC(=O)NCCCN4CCCC4=O)c(C)c3cc2c1C,-14.8
5,CCn1c(Cc2ccccc2)nnc1SCC(=O)Nc1ccc(S(N)(=O)=O)cc1,2.13
6,CC(NC(=O)C1CCN(C(=O)c2ccc(F)cc2)CC1)c1ccc(-n2ccnc2)cc1 (stereo not drawn),-64.7
7,COc1cc(NC(C)=O)c2ncccc2c1[N+](=O)[O-],-5.4
8,O=c1[nH]nc(C(F)(F)F)c2nnn(Cc3ccccc3Cl)c12,14.1
9,COCCn1c(SCC(=O)Nc2cccc(OC)c2)nc2c(oc3ccccc32)c1=O,-42.2
10,Cc1ccc2c(c1)C(c1ccccc1)N(C(=O)CC(C)C)CC(=O)N2 (stereo not drawn),-28.5
11,COc1ccc(Nc2ccc([N+](=O)[O-])cc2[N+](=O)[O-])cc1,-32.5
12,Cc1ccc(S(=O)(=O)NCC(=O)NCC(=O)OC(C(=O)NC(N)=O)C(C)C)cc1C (stereo not drawn),8.86
13,Cc1cccc(N2CCN(CCc3ccccc3)CC2)c1C,-75.1
14,Cc1ccc2c(c1)C1CN(C)CCC1N2C(=S)NC(=O)c1ccc(Br)cc1 (stereo not drawn),-67.1
15,Cc1ccc(OCC(=O)N2CCCC(CO)(CCOc3ccccc3)C2)cc1 (stereo not drawn),-30.4
16,CN1CCN(C(=O)C2=C[C@@H](c3ccc(C(F)(F)F)cc3)C[C@@H](OCc3ccc(CO)cc3)O2)CC1,-52.6
17,CCOc1cc(-c2noc(CCC(=O)NCCc3ccccc3)n2)ccc1OC,1.79
18,O=C1NC(=S)N/C1=C/c1cccn1-c1ccc([N+](=O)[O-])cc1,12.8
19,CCOCCCNC(=O)c1cccc(OC2CCN(S(C)(=O)=O)CC2)c1,12.6
20,CCOC(=O)c1sc(N)c(C#N)c1CSc1nnc(C2CCCCC2)n1N,-1.65
21,O=C(Cc1ccc(Cl)cc1)Nc1ccccc1N1CCOCC1,5.94
22,O=C(CCCC(=O)N(CC(=O)NC1CCCC1)c1cccc(F)c1)Nc1ccccn1,4.77
23,C(=C\c1ccccc1)/CSc1nnc(-c2cnccn2)n1Cc1ccco1,-73.4
24,FC(F)(F)c1nc(-c2ccncc2)ncc1-c1nnnn1-c1ccccc1,-0.18
25,COC(=O)C1=C(C)N(Cc2ccccc2)C(=NCc2cc(OC)c(OC)c(OC)c2)N[C@H]1c1cccc(F)c1,-23
26,CCOC(=O)c1c(NC(=O)Cn2nc(C(F)(F)F)cc2C)sc2c1CCC2,-4.65
27,COc1cccc(N2CCN(CC(=O)Nc3ccc(-n4cnnn4)cc3)CC2)c1,7.28

row,SMILES,"hERG current change (%, negative = inhibition) at 10uM [%]"
1,CCCc1cc(=O)oc2cc(C)cc(OCc3nn[nH]n3)c12,13
2,N/C(=N\OC(=O)COc1ccc2ccccc2c1)c1ccccn1,-1.39
3,COc1ccc2cc(C(=O)N3CCC(Cc4ccccc4)CC3)[nH]c2c1,25.5
4,Cc1noc(C)c1COc1cccc(C(=O)Nc2ccc3c(c2)OCO3)c1,9.81
5,COc1ccc(NS(=O)(=O)c2ccc(-c3cnc(C4CC4)o3)cc2)cc1OC,14.6
6,COc1ccc(-c2[nH]ncc2CN2CCCOc3c(cccc3OC)C2)c(OC)c1,-48
7,COc1cccc(-c2ccc(NC(=O)C3CCCN(Cc4cnn(C)c4)C3)cc2)c1 (stereo not drawn),-37
8,COC(=O)CSc1nnc(-c2cccnc2)n1-c1cc(OC)cc(OC)c1,-19.3
9,Cc1ccc(NC(=S)N(CCN(C)C)Cc2cc3cc(C)cc(C)c3[nH]c2=O)cc1,-7.41
10,COC(=O)C1CCN(Cc2cc(=O)oc3cc(OC)ccc23)CC1,-17.8
11,Cc1ccc2nc3c(cc(C(=O)NCc4ccco4)c(=N)n3C3CCCC3)c(=O)n2c1,-75.8
12,Cc1ccc(C(C)C)c(OCC(=O)Nc2ccc(Cl)cn2)c1,-8.82
13,Cc1ccc(CN2C3CCCC2CC(NC(=S)NCc2ccccc2)C3)cc1 (stereo not drawn),-72.4
14,Clc1ccc(CNC2CCN(Cc3ccccc3)CC2)cc1,-72.7
15,CN1/C(=C\P(=O)(N(C)C)N(C)C)C(C)(C)c2ccccc21,-6.64
16,CCCCCC(=O)Nc1ccc(-c2cn3cccnc3n2)cc1,16.4
17,O=C(/C=C/c1ccco1)Nc1sc2c(c1C(=O)O)CCC2,-2.95
18,O=C(NCCc1nc2ccccc2[nH]1)c1ccc(Cl)c([N+](=O)[O-])c1,-56.2
19,Cc1cc(S(=O)(=O)NCC(C)C)ccc1OCC(=O)NCc1ccccn1,-22.8
20,CCOC(=O)c1sc2ncnc(OC)c2c1C,13.3
21,CC1=C(C)CS(=O)N(S(=O)(=O)c2ccccc2)C1 (stereo not drawn),-16.3
22,CCOC(=O)N1CCc2c(sc(NC(=O)CN3CCOCC3)c2C(=O)Nc2ccccc2)C1,-68.8
23,"NC(=O)C(CC(=O)O)NC(=O)[C@@H]1CCOc2c(I)cc([N+](=O)[O-])cc2C(=O)N[C@@H](CCC(=O)O)C(=O)N[C@@H](CO)C(=O)N1 (stereo partly drawn) (ES[hSer(Ph(2-I,4-NO2,6-CO))][ξD]-NH2; lactam N-3)",-5.73
24,NC(=O)CC(NC(=O)Cc1ccc(Br)cc1)c1ccc(N2CCN(c3ccccn3)CC2)c([N+](=O)[O-])c1 (stereo not drawn),17.2
25,NC(=O)NCc1cccs1,7.27
26,CCOc1ccccc1N1CCN(C(=S)Nc2ccc(S(=O)(=O)Nc3ncccn3)cc2)CC1,-3.73
27,CC(=O)N1CCN(c2nc(C)nc3sc4c(c23)CCC(C)C4)CC1 (stereo not drawn),-19.3
